Structures are written as SMILES. Values without a mark were called inactive. The source made the active and inactive calls.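 The calls were made as follows: active = compound that reduces growth-factor-driven endothelial tube area in a mixed cell culture, no cutoff stated; inactive = the rest.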

The assay in a line: inhibition of endothelial tube formation, primary screen, imaging, VEGF stimulated, CD31 staining, tube area, NPC library (AID 1117340). To be noted: VEGF-stimulated ADSC/ECFC co-culture, at 10 µM, hits give high values.
For `O=C(O)Cc1cn(-c2ccccc2)nc1-c1ccc(Cl)cc1`, the tube area decrease is -3.1%.
As for `CC1(S(=O)(=O)O)CC(=O)c2ccccc2C1=O` (centres undefined), the tube area decrease is 54.7% (active).
As for `OCCCc1ccccc1`, the figure is -11.1%; as for `NC(N)=NN=C(/C=C/c1ccc([N+](=O)[O-])o1)/C=C/c1ccc([N+](=O)[O-])o1`, 38.8% (active).
To `O=C1c2ccccc2CCc2ccccc21` belongs -5.3%.
To `Oc1ccccc1` belongs -36.6%; to `CCOC(=O)c1ccc(NC(=O)CN2CCCCC2)cc1`, 0.1%; to `COc1ccccc1OC(=O)Oc1ccccc1OC`, 14.8%.
Regarding `CC1(C)CO[C@@H](CC(=O)O)CN1`, the tube area decrease was -11.6%.
As for `CCCCN=C(N)N=C(N)N`, the figure is 3.5%; as for `O=C(O)CCC(=O)C(=O)O`, -17.8%; as for `Cc1ccc(CCn2c3c(c4cc(Cl)ccc42)CN(C)CC3)cn1`, 3.4%.
Regarding `C[C@@H](N)C(=O)O`, the tube area decrease is 15.4%.
To `CCc1nnc(NS(=O)(=O)c2ccc(N)cc2)s1` belongs -5.1%.
As to `NS(=O)(=O)c1cc(-c2nn[nH]n2)c(NCc2cccs2)cc1Cl`, the tube area decrease is -8.2%.
`O=C(O)CNC(=O)CNC(=O)CNC(=O)CSC(=O)c1ccccc1`: the tube area decrease was -8.3%.
As for `CCCCCCCCCCCCCCCCCCN(C)C`, the figure is -8%; as for `Oc1cccc(-c2c3nc(c(-c4cccc(O)c4)c4ccc([nH]4)c(-c4cccc(O)c4)c4nc(c(-c5cccc(O)c5)c5ccc2[nH]5)CC4)C=C3)c1`, -79.5%.
To `C=CCNc1nc(NCC=C)nc(N2CCN(C(c3ccc(F)cc3)c3ccc(F)cc3)CC2)n1` belongs 17.9%.

For the origin of these results see PubChem BioAssay.
